# According to PubChem BioAssay (NCI):
# Compounds without any hit were thinned out: in the full panel of roughly 83,000, 20% have a hit.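 Method: cells in 96-well plates; compound added at one concentration; 48 h incubation; percent growth measured; values under 10 scored active.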 Values without a mark were called inactive. Activity calls are given as the source filed them.
# Test system: HL-60(TB) leukemia
# Experiment: NCI-60 one-dose screen, 48 h (100 = growth as untreated, 0 = no growth, -100 = all killed)
# Conditions: 10 µM unless noted
row,SMILES,growth
1,CCN(CC)CCSC(=O)C(O)(c1ccccc1)C1CCCC1 (stereo not given),94%
2,CCCCOP(=O)(OCCCC)C(C(=O)OCC)C(CC(=O)OCC)C(=O)OCC (stereo not given),102%
3,COc1cc(NC(=O)Nc2cnc(Nc3ccc(N4CCOCC4)cc3)nc2Oc2ccc(F)cc2)cc(OC)c1,65.4%
4,COc1ccc(C2=CN3CC=CCC3CC2=O)cc1 (stereo not given),110%
5,CC(=O)OCC1CCC(COC(C)=O)CC1 (stereo not given),85.5%
6,O=S(=O)(NCCNc1nccc(-c2c(-c3ccc(F)cc3)nc3sccn23)n1)c1ccc2ccccc2c1,88.1%
7,Cc1nc2sc(C(=O)Nc3cccc(Cl)c3C)c(N)c2cc1C(=O)/C=C/c1ccccc1,2.75% (active)
8,O=C1/C(=C/c2ccccc2)SC(=Nc2ccccc2)N1Nc1ccccc1,-7.82% (active)
9,CNC(=O)c1cc(Oc2ccc3c(c2)sc2nc(-c4ccc(NC(C)=O)cc4)cn23)ccn1,44.2%
10,C=C(C)[C@@H]1CC[C@]2(C(=O)NCCCO)CC[C@]3(C)[C@H](CC[C@@H]4[C@@]5(C)CCCNC(C)(C)[C@@H]5CC[C@]43C)[C@@H]12,34.1%
11,O=C(NCc1ccco1)C1CN(c2ccc(Cl)cc2)N(c2ccc(Cl)cc2)C1=O (stereo not given),5.03% (active)
12,Cc1ccc(-c2nc(SCc3nc4cc(Cl)c(Cl)cc4[nH]3)[nH]c(=O)c2C#N)cc1,96.9%
13,COc1ccc(C2NC3=C(CCCC3)C(C#N)(C#N)C2(C#N)C#N)cc1 (stereo not given),41.3%
14,CN1CCN(Cc2ccc(NC(=O)c3cncc(C#Cc4cnc(N)c5ccc(C#N)cc45)c3)cc2C(F)(F)F)CC1,-17% (active)
15,NC(N)=NS(=O)(=O)c1ccc(NC2=C(I)C(=O)c3ncccc3C2=O)cc1,99.2%
16,Cc1cnc(Nc2ccc(OCCN3CCCC3)cc2)nc1NCc1ccco1,81.2%
17,CC/C(=C(/c1ccc(Cl)cc1)c1ccc(OCCN2CCCCCC2)cc1)c1ccccc1,49.9%
18,Cc1nn(-c2ccc(Cl)cc2)c2ncnc(N/N=C/c3cccc([N+](=O)[O-])c3)c12,31%
19,COc1ccccc1N1CCCCC1,101%
20,Cc1ccc2nc(-c3cc4c([nH]c5ccccc54)c(-c4ccc(F)c(F)c4)n3)[nH]c2c1,48.5%

row,SMILES,growth
1,O=c1[nH]c(-c2ccncc2)nc2sc3c(c12)CCCCCC3,91.4%
2,C=C1C(=O)C2CCC1C2 (stereo not given),95.9%
3,COc1ccc(/C=C2\N=C(c3cccnc3)N(c3ccccc3)NC2=O)cc1,95%
4,O=C1/C(=C\c2ccc(F)cc2)CN(C(=O)c2ccccc2F)C/C1=C\c1ccc(F)cc1,-4.26% (active)
5,CC(=O)O[C@H]1CC[C@]2(C)[C@H]3CC=C4[C@@H]5[C@H](C)[C@@H](C)CC[C@]5(C(=O)NCCNCCNCCN)CC[C@@]4(C)[C@]3(C)CC[C@H]2C1(C)C,81.6%
6,O=C1C2=C(Nc3cc([N+](=O)[O-])ccc3N2)OC1c1c2ccccc2cc2ccccc12 (stereo not given),14.2%
7,O=C(Nc1ccc(OCc2nnc(-c3ccc(Cl)cc3)o2)c(F)c1)Nc1ccc(Cl)c(Cl)c1,95.5%
8,COc1ccc(OC)c(-c2c(C#N)c(-c3ccco3)nc3c2c(-c2ccccc2)nn3-c2ccccc2)c1,105%
9,Cc1ccc(-c2cc3nc(C(Cl)Cl)nc(-c4cccnc4)n3n2)cc1,10.5%
10,N#C/C(=C\c1ccc([N+](=O)[O-])cc1)n1nnc2cc(F)c(F)cc21,-27% (active)
11,COc1ccc2c(c1)NC(=O)CN2c1nc(NC2CC2)nc2ccccc12,-5.55% (active)
12,Cc1ncc(C(=O)Nc2ccc(CN3CCN(C)CC3)c(C(F)(F)F)c2)cc1C#Cc1cncc2ncccc12,41.7%
13,Cn1cc(-c2nonc2-c2cn(C)c3ccc(F)cc23)c2ccccc21,-24.3% (active)
14,C[n+]1cccc(NC(=O)c2ccc3ccc4ccc(C(=O)Nc5ccc[n+](C)c5)nc4c3n2)c1,61.4%
15,C=CCc1cc(Nc2c3ccc(Cl)cc3nc3ccc(OC)cc23)cc(CN(CC)CC)c1O,-17% (active)
16,O=C1C(Cl)=C(N=Nc2c(Cl)c(O)c3ccccc3c2O)C(=O)c2ccccc21,90.7%
17,OC(CCCCCCCCC(O)CN1CCc2ccccc2C1)CN1CCc2ccccc2C1 (stereo not given),95.1%
18,COc1ccc(-c2nn(-c3cccc(Cl)c3)cc2/C=C2\NC(=S)N(c3ccc(Cl)cc3)C2=O)cc1,24.9%
19,CCCCC1=C(Br)C(=O)c2nc(C)ccc2C1=O,77%
20,Cc1onc(-c2c(F)cccc2Cl)c1-c1ncc(-c2ccc(Br)cc2)o1,37.5%
